Reference: ChEMBL document CHEMBL2218924, “A broad activity screen in support of a chemogenomic map for kinase signalling research and drug discovery” (Biochem J, 2013)

Legend:
[1] = molecular target: T1, Serine/threonine-protein kinase BRSK1 (Homo sapiens) (UniProt Q8TDC3); settings: at 1 µM
T1 sequence (whole entry): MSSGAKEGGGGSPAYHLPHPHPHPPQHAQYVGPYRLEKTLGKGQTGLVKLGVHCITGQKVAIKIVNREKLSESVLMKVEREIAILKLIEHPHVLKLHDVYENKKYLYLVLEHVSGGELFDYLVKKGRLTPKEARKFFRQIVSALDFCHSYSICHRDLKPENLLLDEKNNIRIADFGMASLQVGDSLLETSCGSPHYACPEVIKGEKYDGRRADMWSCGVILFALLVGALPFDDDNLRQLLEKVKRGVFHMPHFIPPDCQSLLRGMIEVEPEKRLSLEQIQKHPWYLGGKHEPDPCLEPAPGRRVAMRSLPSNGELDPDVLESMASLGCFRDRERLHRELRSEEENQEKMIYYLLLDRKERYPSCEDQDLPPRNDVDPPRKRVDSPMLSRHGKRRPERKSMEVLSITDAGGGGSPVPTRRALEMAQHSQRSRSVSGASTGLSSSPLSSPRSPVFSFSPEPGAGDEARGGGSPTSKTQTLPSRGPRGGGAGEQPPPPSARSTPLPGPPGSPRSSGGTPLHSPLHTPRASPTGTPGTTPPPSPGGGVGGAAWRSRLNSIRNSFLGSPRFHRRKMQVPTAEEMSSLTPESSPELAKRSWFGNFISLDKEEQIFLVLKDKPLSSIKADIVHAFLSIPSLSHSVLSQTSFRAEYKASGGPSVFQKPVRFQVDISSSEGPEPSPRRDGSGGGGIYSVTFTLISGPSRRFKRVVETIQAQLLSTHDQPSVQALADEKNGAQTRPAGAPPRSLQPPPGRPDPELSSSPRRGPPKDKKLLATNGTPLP

[2] = molecular target: T1, Serine/threonine-protein kinase BRSK1 (Homo sapiens); settings: at 10 µM
[3] = molecular target: T2, Serine/threonine-protein kinase BRSK2 (Homo sapiens) (UniProt Q8IWQ3); settings: at 1 µM
T2 sequence (whole entry): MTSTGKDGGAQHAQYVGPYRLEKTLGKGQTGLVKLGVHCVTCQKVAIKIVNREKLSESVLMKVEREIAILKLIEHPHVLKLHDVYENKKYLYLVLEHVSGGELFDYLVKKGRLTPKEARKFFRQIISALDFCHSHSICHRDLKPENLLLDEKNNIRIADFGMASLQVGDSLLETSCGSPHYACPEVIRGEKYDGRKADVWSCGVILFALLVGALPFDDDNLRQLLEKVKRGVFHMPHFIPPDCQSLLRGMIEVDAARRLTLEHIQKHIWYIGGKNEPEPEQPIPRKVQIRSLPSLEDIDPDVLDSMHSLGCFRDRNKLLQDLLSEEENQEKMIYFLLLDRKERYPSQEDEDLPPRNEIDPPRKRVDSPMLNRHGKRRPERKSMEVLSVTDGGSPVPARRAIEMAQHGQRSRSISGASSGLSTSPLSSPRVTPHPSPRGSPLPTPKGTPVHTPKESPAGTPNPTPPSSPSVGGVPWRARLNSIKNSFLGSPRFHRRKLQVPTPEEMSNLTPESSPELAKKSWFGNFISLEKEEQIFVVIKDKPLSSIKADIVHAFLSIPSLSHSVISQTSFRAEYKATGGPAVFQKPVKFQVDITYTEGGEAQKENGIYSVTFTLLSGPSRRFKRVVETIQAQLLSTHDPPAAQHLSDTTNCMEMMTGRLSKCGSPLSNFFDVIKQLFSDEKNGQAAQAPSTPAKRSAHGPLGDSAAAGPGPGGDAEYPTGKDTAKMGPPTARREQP

[4] = molecular target: T2, Serine/threonine-protein kinase BRSK2 (Homo sapiens); settings: at 10 µM
[5] = molecular target: T3, Cyclin-dependent kinase 2/cyclin E (Homo sapiens) (UniProt P24864+P24941+O96020); settings: at 1 µM
[6] = molecular target: T3, Cyclin-dependent kinase 2/cyclin E (Homo sapiens); settings: at 10 µM
[7] = molecular target: T4, CDK3/cyclin E (Homo sapiens) (UniProt P24864+O96020+Q00526); settings: at 1 µM
[8] = molecular target: T4, CDK3/cyclin E (Homo sapiens); settings: at 10 µM
[9] = molecular target: T5, Cyclin-dependent kinase 5/CDK5 activator 1 (Homo sapiens) (UniProt Q00535+Q15078); settings: at 1 µM
[10] = molecular target: T5, Cyclin-dependent kinase 5/CDK5 activator 1 (Homo sapiens); settings: at 10 µM
[11] = molecular target: T5, Cyclin-dependent kinase 5/CDK5 activator 1 (Homo sapiens); settings: at 1 µM; remark: listed apart in the source
[12] = molecular target: T5, Cyclin-dependent kinase 5/CDK5 activator 1 (Homo sapiens); settings: at 10 µM; remark: listed apart in the source
[13] = molecular target: T6, CDK6/cyclin D3 (Homo sapiens) (UniProt P30281+Q00534); settings: at 1 µM
[14] = molecular target: T6, CDK6/cyclin D3 (Homo sapiens); settings: at 10 µM
[15] = molecular target: T7, Cyclin-dependent kinase 7/ cyclin H (Homo sapiens) (UniProt P51946+P50613); settings: at 1 µM
[16] = molecular target: T7, Cyclin-dependent kinase 7/ cyclin H (Homo sapiens); settings: at 10 µM
[17] = molecular target: T8, Cyclin-dependent kinase 1/cyclin B1 (Homo sapiens) (UniProt P06493+P14635); settings: at 1 µM
[18] = molecular target: T8, Cyclin-dependent kinase 1/cyclin B1 (Homo sapiens); settings: at 10 µM
[19] = molecular target: T9, Cyclin-dependent kinase 2/cyclin A (Homo sapiens) (UniProt P24941+P20248+P78396); settings: at 1 µM
[20] = molecular target: T9, Cyclin-dependent kinase 2/cyclin A (Homo sapiens); settings: at 10 µM

T4 sequence (O96020 whole entry, looked up): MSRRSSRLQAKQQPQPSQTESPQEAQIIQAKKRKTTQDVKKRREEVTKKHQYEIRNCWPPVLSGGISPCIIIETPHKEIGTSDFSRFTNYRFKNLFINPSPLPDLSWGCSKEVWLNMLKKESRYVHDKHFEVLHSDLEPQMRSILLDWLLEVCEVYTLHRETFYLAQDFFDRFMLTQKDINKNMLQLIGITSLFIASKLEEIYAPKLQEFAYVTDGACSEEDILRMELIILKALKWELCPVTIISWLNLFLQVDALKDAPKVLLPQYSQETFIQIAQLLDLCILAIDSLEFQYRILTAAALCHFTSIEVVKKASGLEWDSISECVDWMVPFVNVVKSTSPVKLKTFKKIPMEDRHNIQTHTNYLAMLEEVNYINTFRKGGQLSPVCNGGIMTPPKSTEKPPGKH
T4 sequence (P24864 whole entry, looked up): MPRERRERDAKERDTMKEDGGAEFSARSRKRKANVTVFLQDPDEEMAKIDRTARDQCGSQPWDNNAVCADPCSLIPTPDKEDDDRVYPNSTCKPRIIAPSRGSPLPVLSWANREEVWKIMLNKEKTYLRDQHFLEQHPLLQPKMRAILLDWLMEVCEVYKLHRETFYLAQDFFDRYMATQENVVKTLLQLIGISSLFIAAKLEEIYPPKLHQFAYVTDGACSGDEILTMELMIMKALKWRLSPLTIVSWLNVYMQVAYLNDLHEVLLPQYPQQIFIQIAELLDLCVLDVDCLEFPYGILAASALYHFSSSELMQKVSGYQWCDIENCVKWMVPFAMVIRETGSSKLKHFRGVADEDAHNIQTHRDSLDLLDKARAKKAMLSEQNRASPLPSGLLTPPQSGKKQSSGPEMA
T4 sequence (Q00526 whole entry, looked up): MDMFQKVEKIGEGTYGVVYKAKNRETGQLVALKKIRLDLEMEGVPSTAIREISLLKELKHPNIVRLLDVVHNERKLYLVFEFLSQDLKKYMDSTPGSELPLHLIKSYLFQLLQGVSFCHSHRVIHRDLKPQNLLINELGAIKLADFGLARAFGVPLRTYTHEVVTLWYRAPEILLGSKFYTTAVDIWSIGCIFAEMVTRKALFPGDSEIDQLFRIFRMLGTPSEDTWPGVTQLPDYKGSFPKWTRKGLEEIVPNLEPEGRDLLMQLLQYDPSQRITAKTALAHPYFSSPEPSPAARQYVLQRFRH
T8 sequence (P06493 whole entry, looked up): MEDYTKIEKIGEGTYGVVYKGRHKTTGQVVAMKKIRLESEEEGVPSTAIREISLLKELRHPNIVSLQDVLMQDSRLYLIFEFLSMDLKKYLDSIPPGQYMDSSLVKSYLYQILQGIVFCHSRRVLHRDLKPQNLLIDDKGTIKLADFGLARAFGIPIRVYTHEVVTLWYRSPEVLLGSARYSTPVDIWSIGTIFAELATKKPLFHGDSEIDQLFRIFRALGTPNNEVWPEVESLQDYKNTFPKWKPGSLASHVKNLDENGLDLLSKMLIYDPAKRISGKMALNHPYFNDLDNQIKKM
T8 sequence (P14635 whole entry, looked up): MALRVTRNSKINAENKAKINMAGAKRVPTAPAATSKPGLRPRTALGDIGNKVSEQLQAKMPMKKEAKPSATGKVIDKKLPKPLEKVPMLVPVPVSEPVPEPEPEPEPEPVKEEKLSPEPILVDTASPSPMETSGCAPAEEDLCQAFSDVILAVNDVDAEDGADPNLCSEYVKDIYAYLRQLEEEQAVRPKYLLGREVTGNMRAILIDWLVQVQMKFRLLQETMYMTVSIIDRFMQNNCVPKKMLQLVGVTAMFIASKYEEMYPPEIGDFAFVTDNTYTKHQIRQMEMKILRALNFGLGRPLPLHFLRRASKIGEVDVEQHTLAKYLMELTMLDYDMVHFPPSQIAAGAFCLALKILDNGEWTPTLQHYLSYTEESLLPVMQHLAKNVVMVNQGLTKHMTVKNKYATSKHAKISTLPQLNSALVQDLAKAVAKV

| SMILES | residual activity [1] [%] | residual activity [2] [%] | residual activity [3] [%] | residual activity [4] [%] | residual activity [5] [%] | residual activity [6] [%] | residual activity [7] [%] | residual activity [8] [%] | residual activity [9] [%] | residual activity [10] [%] | residual activity [11] [%] | residual activity [12] [%] | residual activity [13] [%] | residual activity [14] [%] | residual activity [15] [%] | residual activity [16] [%] | residual activity [17] [%] | residual activity [18] [%] | residual activity [19] [%] | residual activity [20] [%] |
| --- | --- | --- | --- | --- | --- | --- | --- | --- | --- | --- | --- | --- | --- | --- | --- | --- | --- | --- | --- | --- |
| Cc1cncc2cccc(S(=O)(=O)N3CCCN(C(=O)CN)C[C@H]3C)c12 | 57 | 66 | 89 | 33 | 97 | 93 | 92 | 73 | 89 | 80 | 80 | 92 | 93 | 84 | 78 | 89 |  |  |  |  |
| CC(=O)c1ccc(N2CCOCC2)cc1O | 93 | 95 | 110 |  | 104 | 100 | 106 | 83 | 86 | 74 | 95 | 84 | 99 | 89 | 91 | 97 | 104 | 100 | 103 | 88 |
| Oc1c2ccccc2c2c3c(cccc13)N=N2 | 38 | 29 | 64 | 9 | 8 | 3 | 26 | 14 |  |  |  |  | 76 | 31 | 75 | 24 | 52 | 35 | 59 | 36 |
| COc1cc2ncnc(Nc3ccc(O)c(Br)c3)c2cc1OC | 17 | 22 | 91 | 34 | 102 | 88 | 84 | 71 | 84 | 51 | 98 | 67 | 87 | 86 | 81 | 78 | 100 | 68 |  | 42 |
| N#Cc1cnc2cnc(NCc3cccnc3)cc2c1Nc1ccc(F)c(Cl)c1 |  |  | 100 | 94 |  |  | 21 | 11 |  |  | 22 | 11 | 123 | 97 | 71 | 46 | 9 | 8 | 91 | 91 |
| CO[C@H]1[C@@H](OC)C[C@H](C)[C@@H](OC)C2=CC(=O)C=C(NC(=O)/C(C)=C/C=C/[C@H](OC)[C@@H](OC(N)=O)/C(C)=C/[C@@H]1C)C2=O | 76 | 75 | 92 | 106 | 104 | 91 | 100 | 87 | 104 | 92 | 105 | 83 | 107 | 92 |  | 101 | 111 | 110 | 138 | 83 |
| c1ccc2c(-c3ccncc3)c[nH]c2c1 | 52 | 59 | 106 | 61 |  |  | 90 | 73 | 91 | 74 | 86 | 75 | 85 | 82 | 83 | 94 |  |  |  | 83 |
| Nc1ccc2ncnc(NCCc3ccc(Oc4ccccc4)cc3)c2c1 |  | 49 | 113 | 99 | 98 | 90 | 107 | 90 | 99 | 85 | 123 | 98 | 114 | 96 | 98 | 85 | 99 | 95 | 92 | 80 |
| O=C1NC(=O)c2c1c1c3ccccc3[nH]c1c1[nH]c3cc(Br)ccc3c21 | 82 | 55 | 69 | 32 | 63 | 67 | 88 | 77 | 55 | 62 | 83 | 68 | 87 | 58 | 99 | 94 | 92 | 74 | 84 | 82 |
| Cc1cc2ncc(-c3ccccc3)nc2cc1C |  |  | 103 | 97 | 100 | 104 | 96 | 90 | 102 | 94 | 93 | 110 | 107 | 88 | 102 | 97 | 104 | 103 | 135 | 82 |
| Cc1cccc(-c2[nH]c(C(C)(C)C)nc2-c2ccc3c(c2)OCO3)n1 | 97 | 106 |  |  |  | 98 | 90 | 89 | 83 | 88 | 92 | 97 | 104 | 106 | 100 | 95 |  |  | 133 | 103 |
| O=c1c2ccccc2[nH]c(=S)n1CCN1CCC(=C(c2ccc(F)cc2)c2ccc(F)cc2)CC1 | 63 | 78 | 96 | 72 | 99 | 88 | 114 | 86 | 97 | 89 | 108 | 97 | 99 |  | 88 | 95 | 114 | 104 | 143 | 80 |
| CN(C)CCCn1cc(C2=C(c3c[nH]c4ccccc34)C(=O)NC2=O)c2ccccc21 | 42 | 39 | 71 | 22 |  | 35 | 88 | 33 | 75 | 25 | 81 | 33 | 103 | 53 | 47 | 13 | 102 | 40 | 128 | 38 |
